A selection: hits, their analogues and other compounds. The true share with any hit is near 7.6%.
VP16 counter: VP16 counterscreen qHTS for inhibitors of ROR gamma transcriptional activity; Drosophila S2 Gal4-VP16 UAS-luciferase, luminescence, 20 h; Potency, µM (titrated, usually from 53.6 µM), for inactives: top-dose activity, negative = inhibition, actives largely listed as inhibitors; 3.5% of 310,000 active;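 also: Gal4-VP16 expression switched on by copper sulfate through the metallothionein promoter; potency is read from the fitted curve at half-maximal effect; % is scaled to controls: 0 for no effect and ±100 for the full control effect; nearly all actives have a fitted effect of over 50% in size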
BRCA1 expr up: qHTS Assay to Identify Small Molecule Activators of BRCA1 Expression. MCF7-BRCA1-FFLuc reporter, luminescence, 48 h; response scale: scaled: vehicle 0%, 10 µM genistein 100%. Potency, µM (top dose mostly 46.1 µM), for inactives: top-dose activation, hits mostly activators. 1.1% of 380,000 active. AID 624202, 2012; also: potency is read from the fitted curve at half-maximal effect; nearly all actives have a fitted effect of over 80% in size
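Cells: MCF7-BRCA1-FFLuc, 2000/well. Exposure: 48 h, 37 °C, 5% CO2. Read: luminescence, 15 min post-substrate. Controls: genistein 10 microM (maximal activation), DMSO (neutral).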
ELG1 DNA repair: qHTS screen for small molecules that inhibit ELG1-dependent DNA repair in human embryonic kidney (HEK293T) cells expressing luciferase-tagged ELG1; HEK293T ELG1-luciferase reporter, luminescence, 16 h; DNA damage induced by 5-fluorouridine; Potency, µM (series often up to 46.1 µM), inactives show at the top dose activity change, negative = inhibition, actives largely listed as inhibitors; 2.3% of 330,000 active; AID 504467, 2011; also: potency is read from the fitted curve at half-maximal effect; % is scaled to controls: 0 for no effect and ±100 for the full control effect; nearly all actives have a fitted effect of over 55% in size
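DMSO vehicle served as the neutral condition. Each well held 2,000 cells given 5-fluorouridine plus compound; after 16 hr at 37 °C/5% CO2, ONE-Glo was added and luciferase measured 30 min later.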
p53 reactivator: qHTS assay for re-activators of p53 using a Luc reporter. H1299 p53-A138V BP100-luciferase reporter, luminescence, 24 h. Potency, µM (titrated, usually from 92.2 µM), for the others: top-dose activity change, positive = activation, hits mostly activators. 0.063% of 320,000 active. AID 504706, 2011; also: potency is read from the fitted curve at half-maximal effect; % of control where 0% means no effect; nearly all actives have a fitted effect of over 45% in size
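H1299 (p53-null), stable ts p53-A138V + BP100-Luc; 1000 cells/well, Opti-MEM/10% FBS; cpd 4 pt, 1:5; 24 h, 37 deg C, 5% CO2; detection reagent 10 min RT; luminescence.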
Giardia killer: Small Molecules that selectively kill Giardia lamblia: qHTS. Giardia lamblia trophozoite viability. activity change, % at 7.66 µM, hits read low. 0.15% of 340,000 active. AID 540267, 2011; in the data active = activity change below about -80%; inconclusive = between about -30% and that limit;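 also: parasites exposed to compound for two days anaerobically before the ATP read; % is scaled to controls: 0 for no effect and ±100 for the full control effect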
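Giardia lamblia trophozoites (100 cells/well) were incubated with compounds for 48 h at 37 deg C under anaerobic conditions. Viability was read as ATP content by one-step luminescence after 15-30 min at room temperature.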
RORg inh: qHTS for inhibitors of ROR gamma transcriptional activity | 5.4% of 310,000 active | Potency, µM (titrated, usually from 53.6 µM), without a hit: at the top dose activity change, negative = inhibition, hits mostly inhibitors | Drosophila S2 Gal4-RORgamma UAS-luciferase reporter, 20 h | Nuclear receptor ROR-gamma (Mus musculus), P51450; also: potency is read from the fitted curve at half-maximal effect; % is scaled to controls: 0 for no effect and ±100 for the full control effect; nearly all actives have a fitted effect of over 60% in size
Target sequence (P51450 whole entry, looked up, the tested form may be a part): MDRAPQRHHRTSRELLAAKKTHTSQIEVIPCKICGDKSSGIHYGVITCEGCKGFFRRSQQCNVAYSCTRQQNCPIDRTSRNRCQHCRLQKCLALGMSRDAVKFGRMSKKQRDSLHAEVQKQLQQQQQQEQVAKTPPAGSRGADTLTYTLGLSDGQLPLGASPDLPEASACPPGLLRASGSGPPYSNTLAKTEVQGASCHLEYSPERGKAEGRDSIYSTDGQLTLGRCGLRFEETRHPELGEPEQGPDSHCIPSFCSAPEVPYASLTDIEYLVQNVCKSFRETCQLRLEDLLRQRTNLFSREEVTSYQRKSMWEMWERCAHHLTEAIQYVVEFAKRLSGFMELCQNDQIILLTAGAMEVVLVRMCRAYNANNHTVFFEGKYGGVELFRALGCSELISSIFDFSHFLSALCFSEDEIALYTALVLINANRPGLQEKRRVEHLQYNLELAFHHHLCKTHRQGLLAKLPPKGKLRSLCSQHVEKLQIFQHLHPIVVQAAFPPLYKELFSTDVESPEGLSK
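Stable Schneider cell line, Gal4 DNA-binding domain fused to ROR gamma, UAS-luciferase. Cmpd 1 hr RT → CuSO4 700 uM final → 20 hr RT → luciferase reagent 10 min → luminescence.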
The depositor's hits bear a star; ! = repeats disagree. Unless noted, calls follow the shape of the dose curve; as a rule, active = well fitted curve in the direction sought with a large enough effect; inconclusive = small, poorly fitted or top-dose-only effect, or another doubt; inactive = no such curve, though single readings can be large; an effect the other way counts as inactive or inconclusive.

For CCN(CC)C(=O)c1ccc(NC(=O)c2cccc(F)c2)cc1 the results were VP16 counter 1%, BRCA1 expr up 11µM*, ELG1 DNA repair inconclusive, p53 reactivator 18%, Giardia killer -2 and RORg inh 18%.
CC(C)OC(=O)C1C(=O)NC2(C)CC1c1ccccc1O2 (stereo unspecified) was read as VP16 counter -2%, BRCA1 expr up -3%, ELG1 DNA repair -7%, p53 reactivator -5%, Giardia killer 8 and RORg inh -12%.
`C[C@H]1CC[C@@H]2[C@@H](C)[C@H]3C(CC4C5CC=C6CC(O[C@@H]7O[C@H](CO)C(O[C@@H]8O[C@@H](C)[C@H](O)[C@@H](O)[C@H]8O)[C@H](O)[C@H]7O[C@@H]7O[C@@H](C)[C@H](O)[C@@H](O)[C@H]7O)CC[C@]6(C)C5CC[C@@]43C)N2C1` (stereo partly specified) gave VP16 counter 3%, Giardia killer -5 and RORg inh 0%.
CCC1CN2CCc3cc(OC)c(OC)cc3C2CC1CC1NCCc2cc(OC)c(OC)cc21 (stereo unspecified) was read as VP16 counter 7.1µM* and RORg inh 6.3µM*.
Screening CCC(=NCCc1c[nH]c2ccccc12)c1c(O)n(C)c(=O)n(C)c1=O returned VP16 counter inconclusive, BRCA1 expr up -79%, ELG1 DNA repair 16µM*, p53 reactivator -2%, Giardia killer -6 and RORg inh -16%.
For O=C1NC(=O)N(Cc2ccccc2)C(=O)/C1=C/C=C/c1ccco1 the results were VP16 counter 13µM*, BRCA1 expr up -86%, ELG1 DNA repair inconclusive, p53 reactivator -17%, Giardia killer -11 and RORg inh inconclusive.
`COc1ccc([N+](=O)[O-])cc1N=Cc1c(O)n(CCc2ccccc2)c(=O)n(C(C)C)c1=O` gave VP16 counter -15%, BRCA1 expr up -15%, ELG1 DNA repair 16µM*, p53 reactivator 4%, Giardia killer -8 and RORg inh inconclusive.
For CCC(=O)Nc1ccc(C(=O)OCc2ccccc2Cl)cc1 the results were VP16 counter 25%, BRCA1 expr up 7.1µM*, ELG1 DNA repair inconclusive, p53 reactivator 16%, Giardia killer 10 and RORg inh -42%.
Screening S=C1NC2(CCCCC2)NC12CCCCC2 returned VP16 counter inconclusive, BRCA1 expr up -9%, ELG1 DNA repair 20%, p53 reactivator -7%, Giardia killer 4 and RORg inh 8.9µM*.
For COc1ccc(CCN2CCCC(CN(C)C(=O)c3cc(C)oc3C)C2)cc1 (stereo unspecified) the results were VP16 counter 23%, BRCA1 expr up 7.9µM*, ELG1 DNA repair inconclusive, p53 reactivator 35µM*, Giardia killer 16 and RORg inh -10%.
For O=c1c2ccccc2[nH]c(=S)n1-c1ccc2c(c1)OCO2 the results were VP16 counter 10µM*, BRCA1 expr up -14%, ELG1 DNA repair 1%, p53 reactivator 16%, Giardia killer -16 and RORg inh 2.8µM*.
`CCOC(=O)c1ccc(N=C(c2ccccc2)c2c(O)n(C)c(=O)n(C)c2=O)cc1` gave VP16 counter 5%, BRCA1 expr up -1%, ELG1 DNA repair -17%, p53 reactivator 4%, Giardia killer 6 and RORg inh 12%.
`COC(=O)C1=C(c2ccc(F)cc2OCc2ccccc2)C[C@@H]2CC[C@H]1N2C(=O)NC1CCCCC1` gave BRCA1 expr up -71%, ELG1 DNA repair inconclusive, p53 reactivator 3% and Giardia killer 0.
For COc1cc(CN=C(C)c2c(O)n(C3CCCCC3)c(=O)[nH]c2=O)cc(OC)c1 the results were VP16 counter -7%, BRCA1 expr up -52%, ELG1 DNA repair inconclusive, p53 reactivator -7%, Giardia killer -21 and RORg inh 16%.
Screening CCCCCn1c(=O)c(C(=O)Nc2ncccc2C)c(O)c2ccccc21 returned VP16 counter 8.9µM*, BRCA1 expr up -32%, ELG1 DNA repair -3%, Giardia killer -13 and RORg inh 8.9µM*.

Screens from PubChem.
